20 compounds from PubChem BioAssay (EPA / NIEHS) can be followed below.

Values joined by “and” are separate entries in the source; they are usually repeats but may differ in a detail not shown here. Equal values may be shown once. Records with an inconclusive call do not appear. Active and inactive are the calls of the source. The calls were made as follows: active = hit-call score of the fitted dose curve at least 0.9, where 1 is the maximum; inconclusive = response in the unintended direction; inactive = score below 0.9.

The target of assay [1] is human Tropomyosin Receptor Kinase A (TRKA), NTRK1 (gene 4914) (UniProt P04629). Nature of the assay: NVS_ENZ_hTrkA: NovaScreen (NVS) Enzymatic Assay for human Tropomyosin Receptor Kinase A (TRKA) (AID 2283224). The method, boiled down: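 Compounds were screened at 25 uM in duplicate, then concentration series to a 50 uM top for those meeting threshold (e.g. 30% inhibition). Enzyme was recombinant human TrkA, incubated 1 h. Product formation was quantified by fluorescence after mobility-shift separation.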

Assay [2] deals with human Vascular Endothelial Growth Factor Receptor 3 (VEGFR3), FLT4 (gene 2324) (UniProt P35916). Nature of the assay: NVS_ENZ_hVEGFR3: NovaScreen (NVS) Enzymatic Assay for human Vascular Endothelial Growth Factor Receptor 3 (VEGFR3) (AID 2283229). The method, boiled down: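 Chemicals first run in duplicate at 25 uM, with actives re-tested in concentration series to a top of 50 uM. Recombinant VEGFR3 activity measured after 1 h via fluorescence with mobility-shift product separation; inhibition fitted relative to DMSO.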

Assay [3] concerns the target rat Catechol-O-Methyl Transferase (COMT), Comt (gene 24267) (UniProt P22734). Nature of the assay: NVS_ENZ_rCOMT: NovaScreen (NVS) Enzymatic Assay for rat Catechol-O-Methyl Transferase (COMT) (AID 2283235). The method, boiled down:
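Rat dorsal striatum extract served as COMT source; product quantified by HPLC/spectrophotometry, read at 0 h after dosing. Primary single-concentration screen at 25 uM, followed by concentration series to a 50 uM maximum.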

Assay [4] addresses human Tyrosine Protein Kinase Receptor Tie-2 (Tie2), TEK (gene 7010) (UniProt Q02763). Nature of the assay: NVS_ENZ_hTie2: NovaScreen (NVS) Enzymatic Assay for human Tyrosine Protein Kinase Receptor Tie-2 (Tie2) (AID 2283225). The method, boiled down:
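Substrate and product were separated by mobility shift and detected by fluorescence after a 1-hour reaction with recombinant Tie2. Chemicals passing a 25 uM single-point screen were titrated to a maximum of 50 uM. Results were normalized to DMSO baseline.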

Assay [5] concerns rat Monoamine Oxidase, MAO-A, Peripheral (MAOAP), gene 29253. Nature of the assay: NVS_ENZ_rMAOAP: NovaScreen (NVS) Enzymatic Assay for rat Monoamine Oxidase, MAO-A, Peripheral (MAOAP) (AID 2283237). The method, boiled down:
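Scintillation counting tracked MAO-A activity in a cell-free rat liver mitochondrial membrane prep, read 1.17 hours after compound addition. Single-point duplicate testing at 25 uM preceded concentration-response follow-up; activity was fitted relative to DMSO.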

The subject of assay [6] is bovine Angiotensin II Receptor Type 2 (AT2), gene 407157. Nature of the assay: NVS_GPCR_bAT2: NovaScreen (NVS) G Protein-Coupled Receptor Assay for bovine Angiotensin II Receptor Type 2 (AT2) (AID 2283240). The method, boiled down: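 Radioligand displacement on bovine cerebellar membranes, 1 hour incubation, filter-based scintillation counting; loss of signal vs DMSO. Duplicate single-point screen at 25 uM, then concentration-response to 50 uM maximum.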

The target of assay [7] is rat Acetylcholinesterase (AChE), Ache (gene 83817) (UniProt P37136). Nature of the assay: NVS_ENZ_rAChE: NovaScreen (NVS) Enzymatic Assay for rat Acetylcholinesterase (AChE) (AID 2283233). The essentials:
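Compounds first screened at 25 uM in duplicate, then those passing threshold tested in concentration series up to 50 uM, against AChE from rat brain membranes. Enzyme activity read by absorbance at 0.33 h; inhibition scored versus DMSO.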

Assay [8] has as its target human Sirtuin 3 (SIRT3), SIRT3 (gene 23410) (UniProt Q9NTG7). Put plainly: NVS_ENZ_hSIRT3: NovaScreen (NVS) Enzymatic Assay for human Sirtuin 3 (SIRT3) (AID 2283222). The method, boiled down: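 Cell-free enzyme assay with recombinant protein and fluorescent substrate, product separated by electrophoretic mobility shift; read 1 hour after dosing. Screened in duplicate at 25 uM, then singleton concentration-response up to 50 uM; loss of signal versus DMSO.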

In assay [9] the target is rat Constitutive Nitric Oxide Synthase (CNOS), Nos1 (gene 24598) (UniProt P29476). Nature of the assay: NVS_ENZ_rCNOS: NovaScreen (NVS) Enzymatic Assay for rat Constitutive Nitric Oxide Synthase (CNOS) (AID 2283236). The method, boiled down: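 Single 25 uM duplicate screen, then concentration series to 50 uM for chemicals meeting threshold. Rat brain membrane-derived CNOS activity detected radiometrically by filtration and scintillation counting, 1 h after compound addition; DMSO as baseline.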

The target of assay [10] is sheep Cyclooxygenase-1 (Cox1), PTGS1 (gene 443551) (UniProt P05979). Nature of the assay: NVS_ENZ_oCOX1: NovaScreen (NVS) Enzymatic Assay for sheep Cyclooxygenase-1 (Cox1) (AID 2283239).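 Also: actives reduce cyclooxygenase activity so potencies are for inhibitors.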 The essentials: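 Colorimetric enzyme readout using sheep seminal-vesicle cyclooxygenase-1, measured 0.66 h post-dosing. Single-concentration duplicates at 25 uM first, then concentration series for actives, with DMSO as baseline and plate controls.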

Assay [11] has as its target sheep Cyclooxygenase-2 (Cox2), PTGS2 (gene 443460) (UniProt P79208). Put plainly: NVS_ENZ_oCOX2: NovaScreen (NVS) Enzymatic Assay for sheep Cyclooxygenase-2 (Cox2) (AID 2283231). The essentials:
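Enzyme extracted from ovine placenta tested cell-free; activity read colorimetrically by absorbance 0.66 hour after dosing. Primary screen in duplicate at 25 uM; hits rerun as concentration series to 50 uM, loss of signal versus DMSO baseline.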

Assay [12] has as its target human Vascular Endothelial Growth Factor Receptor 2 (VEGFR2), KDR (gene 3791) (UniProt P35968). Nature of the assay: NVS_ENZ_hVEGFR2: NovaScreen (NVS) Enzymatic Assay for human Vascular Endothelial Growth Factor Receptor 2 (VEGFR2) (AID 2283230). The method, boiled down:
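Cell-free recombinant VEGFR2 kinase, fluorescent substrate with electrophoretic mobility-shift separation; read 1 h after dosing. Screened at 25 uM in duplicate, hits to concentration-response up to 50 uM; loss-of-signal versus DMSO.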

The target of assay [13] is rabbit Imidazoline 2 Central (I2C), CKB (gene 100009085) (UniProt P00567). Put plainly: NVS_ENZ_rabI2C: NovaScreen (NVS) Enzymatic Assay for rabbit Imidazoline 2 Central (I2C) (AID 2283228). The essentials: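 Rabbit brain membranes, cell-free; readout by filter-based scintillation counting 1.5 hours after dosing, loss of signal vs DMSO. Initial duplicate test at 25 uM, then concentration-response with 50 uM top concentration.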

Assay [14] addresses rat Monoamine Oxidase, MAO-B, Central (MAOBC), Maob (gene 25750) (UniProt P19643). Put plainly: NVS_ENZ_rMAOBC: NovaScreen (NVS) Enzymatic Assay for rat Monoamine Oxidase, MAO-B, Central (MAOBC) (AID 2283238). The essentials: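 Here MAO-B activity in rat brain preparations is quantified radiometrically, counts taken at 1.17 hours. Concentration-response runs reach 50 uM, with plate controls, and values are fitted as loss of signal from the DMSO baseline.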

The target in assay [15] is human Vascular Endothelial Growth Factor Receptor 1 (VEGFR1), FLT1 (gene 2321) (UniProt P17948). Put plainly: NVS_ENZ_hVEGFR1: NovaScreen (NVS) Enzymatic Assay for human Vascular Endothelial Growth Factor Receptor 1 (VEGFR1) (AID 2283226). The method, boiled down:
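Kinase activity of recombinant human VEGFR1 was read by fluorescence after electrophoretic separation of product from substrate, 1 h post-dosing; initial duplicate single-point testing at 25 uM, followed by concentration-series follow-up, with DMSO as baseline.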

Assay [16] has as its target rat Adenylate Cyclase, Forskolin Stimulated, Adcy5 (gene 64532) (UniProt Q04400). Nature of the assay: NVS_ENZ_rACFSKBinding: NovaScreen (NVS) Enzymatic Assay for rat Adenylate Cyclase, Forskolin Stimulated (AID 2283232). The method, boiled down: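 Chemicals were first tested at 25 uM in duplicate, then hits run as concentration series with top concentration 50 uM. Enzyme source was rat forebrain membranes; radiometric filter read-out after 1 h, referenced to DMSO.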

The target of assay [17] is human Sirtuin 2 (SIRT2), SIRT2 (gene 22933) (UniProt Q8IXJ6). Put plainly: NVS_ENZ_hSIRT2: NovaScreen (NVS) Enzymatic Assay for human Sirtuin 2 (SIRT2) (AID 2283217). The essentials:
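Single-point duplicate screen at 25 uM, then concentration-response (max 50 uM) for chemicals passing threshold. Enzyme activity of recombinant human SIRT2 measured after 1 hr by fluorescence with mobility-shift separation of product; DMSO baseline.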

The target of assay [18] is human Sirtuin 1 (SIRT1), SIRT1 (gene 23411) (UniProt Q96EB6). Put plainly: NVS_ENZ_hSIRT1: NovaScreen (NVS) Enzymatic Assay for human Sirtuin 1 (SIRT1) (AID 2283219). The essentials:
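Cell-free recombinant SIRT1 with a fluorescent substrate; substrate and product separated by electrophoretic mobility shift and read by fluorescence intensity, 1 h after dosing. Primary screen at 25 uM in duplicate; hits re-run in concentration-response up to 50 uM, relative to DMSO.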

Assay [19] concerns the target bovine Dopamine Receptor (DR), Non-selective Binding, DRD1 (gene 281125) (UniProt Q95136). Put plainly: NVS_GPCR_bDR_NonSelective: NovaScreen (NVS) G Protein-Coupled Receptor Assay for bovine Dopamine Receptor (DR), Non-selective Binding (AID 2283241). The method, boiled down:
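Filter-based radioligand binding with bovine striatal membrane, incubated 1 h; DMSO as negative baseline. Initial duplicate single-point test at 25 uM preceded concentration series for actives.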

In assay [20] the target is human SRC Proto-Oncogene, Non-receptor Tyrosine Kinase (SRC), SRC (gene 6714) (UniProt P12931). Put plainly: NVS_ENZ_hSRC: NovaScreen (NVS) Enzymatic Assay for human SRC Proto-Oncogene, Non-receptor Tyrosine Kinase (SRC) (AID 2283223). The essentials:
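Compounds passing 30% inhibition at 25 uM (duplicate) were titrated to a top concentration of 50 uM. Enzyme activity read by fluorescence with mobility-shift substrate/product separation after 1 h; DMSO baseline.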

Chain of rat Monoamine Oxidase, MAO-B, Central (MAOBC), Maob (gene 25750) (P19643 whole entry, looked up): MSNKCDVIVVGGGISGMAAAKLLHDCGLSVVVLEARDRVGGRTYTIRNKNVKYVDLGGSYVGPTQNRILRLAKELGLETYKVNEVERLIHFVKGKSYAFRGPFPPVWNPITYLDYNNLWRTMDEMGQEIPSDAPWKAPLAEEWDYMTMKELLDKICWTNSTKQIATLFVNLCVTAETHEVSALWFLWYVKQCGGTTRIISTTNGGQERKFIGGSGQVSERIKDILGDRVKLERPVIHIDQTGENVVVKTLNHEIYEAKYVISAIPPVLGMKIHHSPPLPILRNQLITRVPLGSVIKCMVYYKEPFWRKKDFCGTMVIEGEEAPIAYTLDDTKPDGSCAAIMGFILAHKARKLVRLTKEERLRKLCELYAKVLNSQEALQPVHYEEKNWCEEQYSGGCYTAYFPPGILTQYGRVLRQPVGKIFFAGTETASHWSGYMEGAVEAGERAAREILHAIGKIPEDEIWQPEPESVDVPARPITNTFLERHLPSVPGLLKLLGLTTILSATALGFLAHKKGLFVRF
Chain of sheep Cyclooxygenase-2 (Cox2), PTGS2 (gene 443460) (P79208 whole entry, looked up): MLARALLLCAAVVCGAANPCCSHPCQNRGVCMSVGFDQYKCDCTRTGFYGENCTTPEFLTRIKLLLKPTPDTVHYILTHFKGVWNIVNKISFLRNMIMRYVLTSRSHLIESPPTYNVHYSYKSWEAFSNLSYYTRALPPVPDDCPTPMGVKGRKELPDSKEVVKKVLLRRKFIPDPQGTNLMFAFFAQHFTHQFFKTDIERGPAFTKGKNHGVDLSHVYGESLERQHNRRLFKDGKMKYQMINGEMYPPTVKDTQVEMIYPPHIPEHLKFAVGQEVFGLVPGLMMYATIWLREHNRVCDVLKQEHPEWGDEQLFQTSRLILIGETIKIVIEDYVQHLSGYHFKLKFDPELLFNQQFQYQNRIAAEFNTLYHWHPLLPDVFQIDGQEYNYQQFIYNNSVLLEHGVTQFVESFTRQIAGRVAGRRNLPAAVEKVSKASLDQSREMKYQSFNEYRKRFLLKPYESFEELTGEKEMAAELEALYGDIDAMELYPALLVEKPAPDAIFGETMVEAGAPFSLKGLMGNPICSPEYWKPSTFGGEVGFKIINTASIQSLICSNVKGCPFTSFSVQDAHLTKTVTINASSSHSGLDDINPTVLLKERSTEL
Chain of rat Constitutive Nitric Oxide Synthase (CNOS), Nos1 (gene 24598) (P29476 whole entry, looked up): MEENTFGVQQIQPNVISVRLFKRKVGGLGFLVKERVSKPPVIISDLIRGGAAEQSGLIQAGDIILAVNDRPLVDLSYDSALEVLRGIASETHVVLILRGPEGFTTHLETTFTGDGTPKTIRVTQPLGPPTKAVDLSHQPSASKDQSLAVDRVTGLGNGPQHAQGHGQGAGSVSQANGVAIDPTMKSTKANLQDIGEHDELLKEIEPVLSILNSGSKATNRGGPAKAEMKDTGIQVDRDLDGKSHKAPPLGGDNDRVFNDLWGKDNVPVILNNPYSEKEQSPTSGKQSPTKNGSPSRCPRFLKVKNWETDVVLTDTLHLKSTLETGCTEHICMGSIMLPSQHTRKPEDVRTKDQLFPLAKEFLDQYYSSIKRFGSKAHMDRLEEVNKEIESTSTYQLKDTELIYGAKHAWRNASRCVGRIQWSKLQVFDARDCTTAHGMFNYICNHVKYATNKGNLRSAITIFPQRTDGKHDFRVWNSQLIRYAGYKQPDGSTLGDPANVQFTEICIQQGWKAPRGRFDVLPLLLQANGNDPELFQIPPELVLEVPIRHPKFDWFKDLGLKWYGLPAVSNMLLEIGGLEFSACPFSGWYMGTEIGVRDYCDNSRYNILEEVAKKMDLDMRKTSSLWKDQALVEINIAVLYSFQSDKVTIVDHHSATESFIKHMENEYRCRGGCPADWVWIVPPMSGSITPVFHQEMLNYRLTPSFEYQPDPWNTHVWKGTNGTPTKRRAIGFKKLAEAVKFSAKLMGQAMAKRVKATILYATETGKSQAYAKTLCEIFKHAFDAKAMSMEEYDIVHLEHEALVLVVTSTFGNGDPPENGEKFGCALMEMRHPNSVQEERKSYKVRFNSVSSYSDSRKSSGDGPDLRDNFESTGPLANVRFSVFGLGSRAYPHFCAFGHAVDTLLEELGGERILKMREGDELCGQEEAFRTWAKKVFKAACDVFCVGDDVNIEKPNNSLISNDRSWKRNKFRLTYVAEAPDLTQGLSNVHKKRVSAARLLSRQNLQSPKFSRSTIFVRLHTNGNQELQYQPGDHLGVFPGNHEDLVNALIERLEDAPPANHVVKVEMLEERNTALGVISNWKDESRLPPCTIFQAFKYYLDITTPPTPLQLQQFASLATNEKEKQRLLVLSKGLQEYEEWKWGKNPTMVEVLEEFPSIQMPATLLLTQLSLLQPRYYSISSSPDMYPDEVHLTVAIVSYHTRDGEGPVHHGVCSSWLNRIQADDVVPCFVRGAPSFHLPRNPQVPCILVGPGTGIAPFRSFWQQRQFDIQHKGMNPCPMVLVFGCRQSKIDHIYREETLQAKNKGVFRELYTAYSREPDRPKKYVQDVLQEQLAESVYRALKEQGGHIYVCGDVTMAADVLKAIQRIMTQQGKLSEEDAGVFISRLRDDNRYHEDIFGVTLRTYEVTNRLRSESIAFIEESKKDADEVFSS
Chain of human Tropomyosin Receptor Kinase A (TRKA), NTRK1 (gene 4914) (P04629 whole entry, looked up): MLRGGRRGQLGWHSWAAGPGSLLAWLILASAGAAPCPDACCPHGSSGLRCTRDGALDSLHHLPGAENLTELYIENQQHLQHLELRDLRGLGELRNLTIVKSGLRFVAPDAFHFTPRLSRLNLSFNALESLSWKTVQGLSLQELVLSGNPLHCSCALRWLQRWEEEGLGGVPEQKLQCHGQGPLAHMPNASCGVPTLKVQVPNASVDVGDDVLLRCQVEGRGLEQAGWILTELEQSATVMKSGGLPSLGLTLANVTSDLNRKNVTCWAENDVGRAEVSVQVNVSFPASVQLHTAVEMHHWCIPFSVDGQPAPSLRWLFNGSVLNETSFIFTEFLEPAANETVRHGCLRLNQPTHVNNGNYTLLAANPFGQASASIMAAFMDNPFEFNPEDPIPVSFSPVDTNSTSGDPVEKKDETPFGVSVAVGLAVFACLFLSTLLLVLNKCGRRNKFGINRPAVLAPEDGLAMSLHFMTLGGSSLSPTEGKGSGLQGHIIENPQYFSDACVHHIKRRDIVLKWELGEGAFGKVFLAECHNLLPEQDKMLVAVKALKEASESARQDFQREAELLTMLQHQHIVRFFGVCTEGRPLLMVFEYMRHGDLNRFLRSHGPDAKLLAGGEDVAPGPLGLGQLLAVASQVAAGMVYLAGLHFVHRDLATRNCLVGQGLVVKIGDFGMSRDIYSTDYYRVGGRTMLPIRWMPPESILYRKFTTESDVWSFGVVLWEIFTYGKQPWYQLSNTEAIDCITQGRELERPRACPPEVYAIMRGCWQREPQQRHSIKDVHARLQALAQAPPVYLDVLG
Chain of sheep Cyclooxygenase-1 (Cox1), PTGS1 (gene 443551) (P05979 whole entry, looked up): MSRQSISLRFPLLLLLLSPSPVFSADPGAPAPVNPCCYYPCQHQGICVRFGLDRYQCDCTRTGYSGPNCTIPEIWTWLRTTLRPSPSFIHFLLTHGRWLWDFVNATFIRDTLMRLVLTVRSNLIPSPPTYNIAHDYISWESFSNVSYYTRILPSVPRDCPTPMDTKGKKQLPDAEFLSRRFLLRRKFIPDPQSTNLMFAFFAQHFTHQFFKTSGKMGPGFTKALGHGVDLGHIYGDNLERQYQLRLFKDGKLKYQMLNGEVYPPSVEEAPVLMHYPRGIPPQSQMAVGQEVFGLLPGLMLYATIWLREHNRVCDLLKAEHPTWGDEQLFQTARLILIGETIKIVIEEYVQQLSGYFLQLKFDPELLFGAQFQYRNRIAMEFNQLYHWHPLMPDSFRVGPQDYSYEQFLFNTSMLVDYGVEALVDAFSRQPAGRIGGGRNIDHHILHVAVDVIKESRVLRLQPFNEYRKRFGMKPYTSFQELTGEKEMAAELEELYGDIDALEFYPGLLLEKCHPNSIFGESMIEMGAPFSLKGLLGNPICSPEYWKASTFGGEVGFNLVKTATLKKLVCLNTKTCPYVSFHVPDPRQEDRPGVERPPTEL
Chain of human Sirtuin 3 (SIRT3), SIRT3 (gene 23410) (Q9NTG7 whole entry, looked up): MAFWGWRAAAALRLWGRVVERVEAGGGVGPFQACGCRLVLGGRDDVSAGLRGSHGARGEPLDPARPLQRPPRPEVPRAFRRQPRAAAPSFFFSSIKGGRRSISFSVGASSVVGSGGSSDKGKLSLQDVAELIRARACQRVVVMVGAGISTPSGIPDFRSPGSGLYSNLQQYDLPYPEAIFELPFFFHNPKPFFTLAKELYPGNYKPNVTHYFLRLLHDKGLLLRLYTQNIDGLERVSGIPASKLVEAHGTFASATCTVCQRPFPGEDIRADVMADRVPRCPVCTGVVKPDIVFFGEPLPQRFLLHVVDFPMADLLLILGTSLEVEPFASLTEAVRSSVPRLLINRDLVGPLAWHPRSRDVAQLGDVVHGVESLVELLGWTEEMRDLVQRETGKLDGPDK
Chain of bovine Dopamine Receptor (DR), Non-selective Binding, DRD1 (gene 281125) (Q95136 whole entry, looked up): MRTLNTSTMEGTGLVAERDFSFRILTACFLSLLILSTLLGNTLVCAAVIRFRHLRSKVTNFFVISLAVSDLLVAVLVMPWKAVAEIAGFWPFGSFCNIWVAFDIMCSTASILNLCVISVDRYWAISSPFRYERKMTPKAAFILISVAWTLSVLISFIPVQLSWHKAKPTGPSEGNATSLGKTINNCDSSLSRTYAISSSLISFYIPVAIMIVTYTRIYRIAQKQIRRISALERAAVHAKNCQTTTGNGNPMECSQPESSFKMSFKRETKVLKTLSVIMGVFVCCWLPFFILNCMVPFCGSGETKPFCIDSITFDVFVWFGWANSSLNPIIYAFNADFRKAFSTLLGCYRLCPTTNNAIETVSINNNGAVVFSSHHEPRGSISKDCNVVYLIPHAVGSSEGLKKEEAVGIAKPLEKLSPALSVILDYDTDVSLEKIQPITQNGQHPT

In the case of `N#Cc1cc(Br)c(O)c(Br)c1`, the compound was called inactive in assay [1] and in [2]. Besides, the AC50 in assay [3] is 0.677 µM (active).

For `Cc1ccc(-c2c(Cl)nc(C#N)n2S(=O)(=O)N(C)C)cc1`, the call in assay [4] and in assay [6] was inactive. In addition, the AC50 in assay [5] was 3.36 µM (active).

As to `CC(Oc1ccc(Cl)cc1Cl)C(=O)O` (stereo not drawn), the call in assay [1] was inactive.

On to `CNC(=O)ON=CC(C)(C)SC`, for which, in assay [7], the AC50 is 6.41 µM (active).

For the compound `N#Cc1nn(-c2c(Cl)cc(C(F)(F)F)cc2Cl)c(N)c1S(=O)C(F)(F)F` (stereo not drawn), the compound was classed as inactive in assay [8].

`CCOP(=S)(OCC)SCn1c(=O)oc2cc(Cl)ccc21`: the compound was called inactive in [9].

As for `CC1COC(Cn2cncn2)(c2ccc(Oc3ccc(Cl)cc3)cc2Cl)O1` (stereo not drawn), the call in assay [8] was inactive. Also, the AC50 in [5] was 1.3 µM (active).

Consider `CC1=C(C(=O)Nc2ccccc2)SCCO1`, for which the compound was classed as inactive in [5].

Turning to `C=CCC1=C(C)[C@@H](OC(=O)[C@@H]2[C@@H](C=C(C)C)C2(C)C)CC1=O`, the call in assay [10] was inactive.

Take `COC(=O)N(OC)c1ccccc1COc1ccn(-c2ccc(Cl)cc2)n1`: the compound was called inactive in assay [3].

Regarding `CCNc1nc(Cl)nc(NC(C)C)n1`, the result in [2] was inactive. Besides, the AC50 in assay [11] is 7.07 µM (active) and 12.4 µM (active).

For the compound `C=CCC1=C(C)C(OC(=O)C2C(C=C(C)C)C2(C)C)CC1=O` (stereo not drawn), the call in assay [8], in [12] and in [5] was inactive.

As to `O=C(Nc1ccccc1)Nc1ccnc(Cl)c1`, the outcome in [13] and in assay [14] was inactive.

For `CCCN(CCC)c1c([N+](=O)[O-])cc(S(N)(=O)=O)cc1[N+](=O)[O-]`, the compound was classed as inactive in assay [8], in assay [1], in assay [4], in assay [15], in assay [11] and in assay [16]. Moreover, the compound was called inactive in [9].

For the compound `CN(C)C(=S)SSC(=S)N(C)C`, the compound was called inactive in assay [17], in assay [5] and in assay [10]. In addition, the AC50 was 6.68 µM (active) in assay [18] and 6.85 µM (active) in assay [16].

As for `CC(C)(C)c1ccc(CSc2cnn(C(C)(C)C)c(=O)c2Cl)cc1`, the compound was classed as inactive in assay [14] and in [10].

On to `C#CCOS(=O)OC1CCCCC1Oc1ccc(C(C)(C)C)cc1` (stereo not drawn), for which the AC50 in assay [14] is 13.3 µM (active).

Take `CCc1nn(C)c(C(=O)NCc2ccc(C(C)(C)C)cc2)c1Cl`: the result in assay [8] was inactive.

In the case of `CCCCOC(=O)c1ccccc1C(=O)OCCCC`, the outcome in assay [4], in assay [9], in [10] and in assay [19] was inactive.

For `CCCC1COC(Cn2cncn2)(c2ccc(Cl)cc2Cl)O1` (stereo not drawn), the call in [20] was inactive.
